Test results reported in PubChem BioAssay AID2810 (NMMLSC, 2010).
Among all 1,200 compounds or so, about 65 (5%) were called active. The sample holds actives, similar compounds and a random draw of the others, so the mix is not that of the screen.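 The calls were made as follows: active = at either tested dose, response and 90th-percentile vesicle-stain brightness of CD8 cells under set limits and under 9% cells vesicle-bound; inactive = the rest.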

Assay: modulators of CD8 T cell-vesicle binding, confirmation, cherry-picked primary hits, two concentrations (AID 2810);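 also: lower values mean blocking of vesicle binding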;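 as to percent response (vesicle binding): ratio of mean FL2 vesicle stain of CD8+ cells to that row's control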
Conditions: 2C CD8+ T cell-vesicle binding, flow cytometry; for double positive events: CD8+/vesicle+ events
[1] = at 15.4 µM, stronger effect = lower value

Structure (SMILES) | double positive events (at 7.7 µM) | double positive events [1] | percent response (vesicle binding) [1] | percent response (vesicle binding) (response, at 7.7 µM)
COc1ccc(NS(=O)(=O)c2cc(NC(=O)C3CC3)ccc2N2CCCCC2)cc1 | 9.3% | 3.4% | 36.1% (active) | 138%
O=C(N/N=C/c1ccc(OCc2ccccc2)cc1)c1cccs1 | 12.1% | 18.5% | 272% (inactive) | 428%
O=C(NCc1cccnc1)C(=O)NCC(c1ccco1)N1CCN(c2ccccc2)CC1 (centres undefined) | 20.2% | 6.1% | 135% (inactive) | 202%
COc1ccc([C@H]2CC(=O)C=C(c3cc(F)ccc3OC)C2)cc1 | 19.1% | 16.3% | 198% (inactive) | 138%
O=C(NCC1CCCCC1)c1cccc(S(=O)(=O)N2CCCC2)c1 | 8.6% | 8.5% | 104% (inactive) | 305%
Cc1cc(C)nc(SCCn2c(N3CC(C)OC(C)C3)nc3c2c(=O)n(C)c(=O)n3C)n1 (centres undefined) | 12.7% | 28.3% | 226% (inactive) | 172%
CCC(C(=O)Nc1ccccc1)c1ccccc1 (centres undefined) | 6.9% | 21.7% | 199% (active) | 59.2%
Cc1ccc(C(=O)Nc2cccc(-c3cn4ccccc4n3)c2)cc1 | 7.7% | 10.4% | 300% (inactive) | 439%
Nc1nc(SCCO)[nH]c(=O)c1NC(=O)c1ccc(Br)o1 | 11.9% | 25.8% | 393% (inactive) | 383%
CCOc1ccc(-c2cn(-c3ccc(OC)cc3)c(SC)n2)cc1 | 11.4% | 13.4% | 155% (inactive) | 303%
COc1ccccc1-c1nnc(NC(=O)c2ccc(S(=O)(=O)N3CCOCC3)cc2)o1 | 7% | 8.1% | 284% (inactive) | 264%
O=C(c1ccco1)N1CCN(c2ncccn2)CC1 | 27.2% | 11.7% | 199% (inactive) | 331%
COc1ccccc1CNC(=O)COc1ccc(C)cc1 | 13.1% | 5.2% | 56.4% (active) | 222%
O=C(COc1ccccc1)NNC(=O)c1ccc(Cl)cc1 | 27.8% | 8% | 220% (inactive) | 616%
CCOc1ccc(-c2csc(NNC3=NCCCCC3)n2)cc1 | 15.2% | 1.4% | 52.5% (active) | 178%
CC(C)c1ccc(NC(=O)NCc2cccnc2)cc1 | 12% | 22.3% | 281% (inactive) | 415%
O=C(NCCC1=CCCCC1)C(=O)NCC(c1ccco1)N1CCN(c2ccccc2F)CC1 (centres undefined) | 36.4% | 10.7% | 201% (inactive) | 264%
CCOc1ccccc1NC(=O)c1ccc(CN2CCc3ccccc3C2)cc1 | 11.5% | 30% | 739% (inactive) | 110%
O=c1[nH]c(CN(CCc2ccccc2)S(=O)(=O)c2ccc(Cl)cc2)nc2ccccc12 | 9.5% | 16.7% | 208% (inactive) | 239%
O=C(OCCOc1cccc(Cl)c1)c1ccc(F)c(S(=O)(=O)N2CCOCC2)c1 | 24.5% | 0.7% | 42.7% (active) | 333%
O=C(Cc1cccc(NC(=O)C2CCCN(C(=O)C3CC3)C2)c1)Nc1cccc(C(=O)N2CCCC2)c1 (centres undefined) | 25% | 13.2% | 338% (inactive) | 438%
CCOc1ccc(CCNC(=O)CCc2nnc3ccc(N4CCCC4)nn23)cc1OCC | 6.3% | 20% | 239% (inactive) | 150%

Structure (SMILES) | double positive events (at 7.7 µM) | double positive events [1] | percent response (vesicle binding) [1] | percent response (vesicle binding) (response, at 7.7 µM)
CCOC(=O)C1CCCN(S(=O)(=O)c2ccc(F)c(C(=O)Nc3ccc(F)c(F)c3)c2)C1 (centres undefined) | 13.5% | 23.8% | 153% (inactive) | 105%
C=CCN(c1ccc(Br)cc1C(=O)OC)S(C)(=O)=O | 29.1% | 2.3% | 35.1% (active) | 465%
CCSc1nnc(NC(=O)c2ccc(F)c(S(=O)(=O)N3CCOCC3)c2)s1 | 23.7% | 34.2% | 203% (inactive) | 209%
COCCN1C(=O)C(=O)/C(=C(/O)c2cccc(OC)c2)C1c1ccc(C)o1 (centres undefined) | 12.5% | 16.5% | 205% (inactive) | 173%
COc1ccc(Br)cc1CN(C)C(=O)c1ccc2c(c1)NC(=O)C(C)S2 (centres undefined) | 38.9% | 17.5% | 221% (inactive) | 368%
CCOC(=O)c1ccc(S(=O)(=O)N2CCN(C3CCCC3)CC2)cc1 | 11.3% | 23.3% | 294% (inactive) | 107%
COc1ccc(C2(O)CCN(CCCCOc3ccccc3)CC2)cc1 | 12.9% | 31.8% | 292% (inactive) | 174%
CCCCn1c(-c2ccccc2)nnc1-c1ccccc1 | 37.8% | 9.3% | 150% (inactive) | 219%
O=C(N/N=C/c1cccc(OC(=O)c2ccccc2Cl)c1)c1cccnc1 | 25.8% | 10% | 87% (inactive) | 350%
COc1ccc(CNc2nnnn2C)cc1 | 28.6% | 12.4% | 192% (inactive) | 376%
c1ccc2c(c1)COC(CN1CCCCC1)OC2 | 12.3% | 10.2% | 418% (inactive) | 439%
Cc1ccccc1/C(N)=N/OC(=O)c1cccs1 | 12.4% | 17.9% | 190% (inactive) | 217%
CCc1noc(C)c1C(=O)OC(C)C(=O)Nc1ccc2c(c1)OCO2 (centres undefined) | 32.8% | 2.5% | 22% (active) | 329%
CCc1ccccc1NC(=O)NCc1ccc2c(c1)OCO2 | 17.2% | 20% | 361% (inactive) | 479%
COc1cc(CC(=O)OCC(=O)NCc2ccc(C)cc2)cc(OC)c1OC | 12.7% | 21.2% | 138% (inactive) | 165%
Cc1ccccc1CS(=O)(=O)CCC(=O)N1CCN(c2ccc(N3CCOCC3)nn2)CC1 | 9% | 3.1% | 18.4% (active) | 160%
CCC(C)c1ccc(NC(=O)NCc2cccnc2)cc1 (centres undefined) | 8.6% | 27.9% | 260% (inactive) | 356%
COc1ccc(OC)c(C(c2nnnn2CCC(C)C)N2CCN(C(=O)c3ccco3)CC2)c1 (centres undefined) | 33.6% | 30.5% | 242% (inactive) | 208%
CC(NS(=O)(=O)c1ccc(Cl)c(Cl)c1)C(=O)OCC(=O)N1CCCCCC1 (centres undefined) | 27.5% | 12.9% | 182% (inactive) | 284%
CC(=O)Nc1ccccc1OC(C)C(=O)NC(C)c1ccc(F)cc1 (centres undefined) | 9.2% | 9% | 114% (inactive) | 420%
COc1ccc(C2=Nc3cc(C)ccc3OC2)cc1 | 12.1% | 2% | 53.5% (active) | 546%
Cc1ccc2nc(-c3cccnc3)c(NC3CCCC3)n2c1 | 16.9% | 33.3% | 211% (inactive) | 276%

Structure (SMILES) | double positive events (at 7.7 µM) | double positive events [1] | percent response (vesicle binding) [1] | percent response (vesicle binding) (response, at 7.7 µM)
CC(C)C(=O)N1CCC2(CC1)Oc1ccc(Cl)cc1C(=O)C21CC(c2cccnc2)=NO1 (centres undefined) | 6.8% | 15% | 197% (inactive) | 109%
O=C(/C(=N\Nc1ccc(Br)cc1)Sc1nnnn1-c1ccccc1)c1ccccc1 | 9.1% | 14.4% | 176% (inactive) | 308%
CN(C(=O)COC(=O)c1cccc(NS(=O)(=O)c2ccc(F)c(F)c2)c1)C1CCS(=O)(=O)C1 (centres undefined) | 21.6% | 29.3% | 264% (inactive) | 393%
CCCCN(C(=O)CCCc1nc2ccccc2s1)c1c(N)n(CC(C)C)c(=O)[nH]c1=O | 14.2% | 7.8% | 50.8% (inactive) | 386%
COc1ccc(NC(=O)CN2CCN(S(=O)(=O)c3ccc(Cl)cc3)CC2)cc1 | 31.1% | 12% | 124% (inactive) | 164%
CCOC(=O)CSc1nc(C)nc2c1sc1nc(C)c(C(C)=O)c(-c3ccc(OC)cc3)c12 | 22.7% | 7.5% | 128% (inactive) | 327%
CCCCn1c(N)c(N(CCOC)C(=O)c2c(CC)noc2C)c(=O)[nH]c1=O | 8.2% | 14.5% | 132% (inactive) | 298%
CC1(C)Cc2c(C#N)c(NC3CCCCC3)nc(-c3ccco3)c2CO1 | 5.9% | 2.8% | 33.8% (active) | 107%
Cc1c(NS(=O)(=O)CC23CCC(CC2=O)C3(C)C)c(=O)n(-c2ccccc2)n1C (centres undefined) | 14.2% | 1.9% | 37.7% (active) | 260%
CCOC(=O)C(c1ccccc1)N1CCN(c2ccc(OC)cc2)CC1 (centres undefined) | 13.2% | 29.9% | 388% (inactive) | 255%
Cc1cccc(NC(=O)C2CCN(S(=O)(=O)c3c(C)[nH]c(=O)[nH]c3=O)CC2)c1 | 9.4% | 12.6% | 434% (inactive) | 330%
CC(C)(C)NC(=O)COc1ccc(CNCc2ccccn2)cc1 | 21.6% | 5.1% | 32.8% (active) | 227%
CC(=O)c1ccc(Nc2cc(C)nc3nc(C)nn23)cc1 | 10.4% | 19.9% | 90.9% (inactive) | 189%
Cc1ccc(C(=O)NCCCN2CCOCC2)c(C)c1 | 30.7% | 0.7% | 30.4% (active) | 440%
C/C(=N\Nc1nc2ccccc2[nH]1)c1cc2ccccc2o1 | 14.4% | 31.4% | 271% (inactive) | 266%
c1csc(-c2nc3ccccc3[nH]2)c1 | 38.6% | 18.6% | 255% (inactive) | 233%
COc1ccc([N+](=O)[O-])cc1N(CC(=O)O)S(C)(=O)=O | 9.6% | 19.3% | 127% (inactive) | 281%
CCOC(=O)N1CCN(Cc2nc(-c3ccc(C)cc3)no2)CC1 | 14.7% | 4.6% | 63% (inactive) | 286%
O=C(NNC(=S)NC(=O)c1ccco1)c1ccc(F)cc1 | 7.1% | 18.1% | 196% (inactive) | 291%
O=C1CC(c2nc3ccccc3[nH]2)CN1Cc1ccccc1 (centres undefined) | 17.2% | 4.3% | 50.8% (active) | 341%
CCOC(=O)C1(Cc2cccc(OC)c2)CCN(C/C=C/c2ccccc2)CC1 | 25.8% | 11% | 119% (inactive) | 269%
COc1ccc(NC(=O)Nc2ccc(O)c3ccccc23)cc1 | 5.3% | 10% | 103% (active) | 35.3%
